# Hit rate of the full screen: of about 11,000 compounds, about 310 (2.8%) were called active. Rule as the data show it: active = activity change below about -85%; inactive = the rest. What follows is part of a selection rich in actives, with near analogues and random picks from the rest.
# Tested on: intestinal alkaline phosphatase [Mus musculus]
# Test: mouse intestinal phosphatase enzyme activation – biochemical, luminescence, single concentration, confirmation (AID 434970)
# Conditions: purified mouse IAP, CDP-Star luminescence, 30 min, at 10 µM; activation factor: measured here: IAP activation factor, stronger effect = higher value; activity change, negative = activation: stronger effect = lower value
Structure (SMILES),activation factor,"activity change, negative = activation"
CCOC(=O)c1ccc(NC(=O)Nc2ccc(F)cc2)cc1,1.67,-66.6% (inactive)
C#CCOCCOCCOCCNc1nc(N2CCN(C(=O)CCCCCCCCCCNC(=O)[C@H]([C@@H](C)CC)n3cc(CCCCN=C(N)N)nn3)CC2)nc(N2CCN(C(=O)CCCCCCCCCCNC(=O)[C@H](CCCN=C(N)N)n3cc(C[C@@H](C)CC)nn3)CC2)n1,9.52,-852% (active)
CCCc1c(NC(=O)Nc2ccc(F)cc2)cnn1-c1ccccc1,1.57,-57.2% (inactive)
FC(F)Sc1ccc(NC(=S)NC(c2ccccc2)c2ccccc2)cc1,3.77,-277% (active)
COc1ccccc1C(=O)Nc1ccc(CN2CCCCC2)cc1,0.94,6% (inactive)
C#CCOCCOCCOCCNc1nc(N2CCN(C(=O)CCCCCCCCCCNC(=O)[C@H]([C@@H](C)CC)n3cc(CCCCN=C(N)N)nn3)CC2)nc(N2CCN(C(=O)CCCCCCCCCCNC(=O)[C@H](CCCCN)n3cc(C[C@@H](C)CC)nn3)CC2)n1,8.58,-758% (active)
COc1cccc(NC(=O)COC(=O)c2cc(S(=O)(=O)N3CCOCC3)ccc2C)c1,0.964,3.65% (inactive)
COc1ccc(-c2nnn(CC(=O)NC3CCCc4ccccc43)n2)cc1OC (configuration not stated),1.06,-5.8% (inactive)
Cc1noc2ncnc(Sc3c(Cl)cccc3Cl)c12,0.906,9.4% (inactive)
CN(CC(=O)Nc1cccc(Cl)c1)S(=O)(=O)c1ccc2[nH]c(=O)oc2c1,0.26,74.1% (inactive)
COC(=O)c1cccc(NC(=O)Nc2ccc(Cl)c(Cl)c2)c1,1.89,-88.6% (inactive)
CC[C@]12c3[nH]c4ccc(Cl)cc4c3CCN1C(=O)[C@@H](CC(=O)NC(C)(C)C)C[C@@H]2C(=O)N1CCN(C(=O)c2ccco2)CC1,1.14,-13.7% (inactive)
O=C(Nc1ccc(Cl)cc1)C1CC(=O)n2c(nc3ccccc32)N1 (configuration not stated),2.06,-106% (active)
CCCCN1CC[C@@H]2C=CC[C@H](C(=O)OC)[C@@H]2C1=O,0.952,4.85% (inactive)
C=CCC1[C@H](C)[C@H]2[C@@H]3CC[C@@H](C3)[C@H]2CN1S(=O)(=O)c1ccc(C)cc1 (some centres not stated),1.12,-11.8% (inactive)
Cc1ccc(C(=O)NCC(=O)O)cc1S(=O)(=O)N1CCCCC1,0.994,0.55% (inactive)
CCOC(=O)Cn1c(=O)c(-c2ccccc2NCc2ccccc2)nc2ccccc21,0.764,23.5% (inactive)
CC(C)c1ccc(NC(=O)NC(C)c2ccc3c(c2)OCO3)cc1 (configuration not stated),3.31,-231% (active)
Cc1cc(C)cc(NC(=O)NC2CCN(CC(=O)Nc3cccc(Cl)c3C)CC2)c1,1.68,-68.1% (inactive)

Structure (SMILES),activation factor,"activity change, negative = activation"
CCn1cc(CN2CCC(C(=O)Nc3cccc(-c4cccc(F)c4)c3)CC2)cn1,2.66,-166% (active)
CCOC(=O)C1=CN(CC)S(=O)(=O)NC1c1ccc(F)c(Cl)c1 (configuration not stated),1.1,-9.6% (inactive)
Cc1cc(C)c(NC(=S)NC(NC(=O)c2ccccc2)C(Cl)(Cl)Cl)c(C)c1 (configuration not stated),1.28,-28.3% (inactive)
COc1ccc(S(=O)(=O)N(C)C[C@H]2Oc3ccc(NC(=O)Nc4ccccc4)cc3C(=O)N([C@H](C)CO)C[C@@H]2C)cc1,2.15,-115% (active)
Cc1cc(C)cc(NC(=O)Nc2ccccc2N2CCCCC2)c1,2.12,-112% (active)
CCOC(=O)CN(C(=O)CN1CCC(n2nnc3cc(C)ccc32)CC1)c1ccccc1,0.982,1.8% (inactive)
CCOC(=O)c1ccc(N2CCN(c3ccccc3F)CC2)c(NC(=O)Nc2cccc(OC)c2)c1,4.62,-362% (active)
CCn1c(NCc2ccc(N(C)C)cc2)nc2ccccc21,1.11,-10.6% (inactive)
C[C@H](CO)N1C[C@H](C)[C@H](CN(C)S(=O)(=O)c2ccccc2)Oc2ccc(NC(=O)NC3CCCCC3)cc2CC1=O,1.71,-71.4% (inactive)
O=S(=O)(c1ccc(F)cc1)N1CCN(CC(O)COCc2cccs2)CC1 (configuration not stated),0.928,7.2% (inactive)
S=c1[nH]ncn1/N=C/c1ccc(N2CCOCC2)cc1,1,-0.35% (inactive)
COc1cc(OC)c2c(-c3ccccc3)cc(=O)oc2c1C(CCN1CCOCC1)c1ccc(N(C)C)cc1 (configuration not stated),0.992,0.8% (inactive)
COc1ccccc1CN1CCN(S(=O)(=O)c2ccccc2)CC1,0.897,10.3% (inactive)
C[C@H]1CN([C@@H](C)CO)C(=O)c2cc(NC(=O)NC3CCCCC3)ccc2O[C@H]1CN(C)C(=O)Nc1ccc(C(F)(F)F)cc1,1.58,-58.1% (inactive)
CCOc1ccc(-c2nnc(-c3cccnc3)o2)cc1OCC,0.916,8.35% (inactive)
O=C(Nc1cccc(-c2cccc(F)c2)c1)C1CCN(Cc2ccc(CO)o2)CC1,1.64,-64.3% (inactive)
Cc1cccc(N/C(N)=N/c2nc(C)cc(C)n2)c1,1.05,-4.7% (inactive)
O=C(Nc1ccc(Cl)cc1Cl)NC1CCN(S(=O)(=O)c2ccc(F)cc2)CC1,2.16,-116% (active)
NS(=O)(=O)c1cc(C(=O)NC2CCSc3ccccc32)ccc1Cl (configuration not stated),0.16,84% (inactive)

Structure (SMILES),activation factor,"activity change, negative = activation"
Cc1onc(-c2ccccc2Cl)c1C(=O)OCC(=O)N1CCCc2ccccc21,1.02,-2.05% (inactive)
CSc1cccc(NC(=O)Nc2nc3c(C)cccc3s2)c1,1.45,-45% (inactive)
COc1ccc(NC(=O)Nc2ccc3c(c2)C(=O)N([C@H](C)CO)C[C@H](C)[C@@H](CN(C)C(=O)NC2CCCCC2)O3)cc1,1.64,-64% (inactive)
Cc1cc(C)c(S(=O)(=O)NNC(=O)C2CCN(Cc3ccccc3)CC2)c(C)c1,0.968,3.2% (inactive)
O=C1c2ccccc2[C@@H]2C[C@@H](O)[C@H](Nc3cccc(Cl)n3)CCN12,1.01,-0.85% (inactive)
CC(NC(=O)Nc1ccc(Cl)c(Cl)c1)C(c1ccccc1)N1CCOCC1 (configuration not stated),3.21,-221% (active)
FC(F)Sc1ccc(NC(=S)NCC2CCCCC2)cc1,1.45,-44.6% (inactive)
CCOc1ccc(OCCCN(C)C)cc1,0.976,2.4% (inactive)
COc1ccc(C2CC(c3ccccc3)n3nnnc3N2)cc1 (configuration not stated),1.15,-14.9% (inactive)
Cc1cccc(C2=NN(c3ccc(Br)cc3)[C@@H](C(=O)N3CCOC3=O)[C@@H]2C)c1,0.974,2.65% (inactive)
COc1cc(/C=C(\C#N)c2nc3ccc(C)cc3[nH]2)c([N+](=O)[O-])cc1OC,0.806,19.4% (inactive)
Oc1c(C=C2N=c3ccccc3=N2)sc(=S)n1-c1ccc(F)cc1,0.615,38.5% (inactive)
Cc1cccc(-n2nnc(C(=O)NC3CCCc4ccccc43)c2N)c1 (configuration not stated),1.01,-1.4% (inactive)
Cc1onc(-c2ccccc2)c1C(=O)NCc1ccccn1,0.956,4.35% (inactive)
CCc1ccc(NC(=O)Nc2cccc(OC)c2)cc1,1.62,-62.5% (inactive)
Cc1ccc(OC(F)F)c(NC(=O)Nc2cccc(C(F)(F)F)c2)c1,1.6,-60.4% (inactive)
COc1ccc(C2CC(c3ccc(C(F)(F)F)cc3)=NN2c2ccc(S(N)(=O)=O)cc2)cc1 (configuration not stated),1.37,-36.7% (inactive)
O=C(Nc1ccccc1)Nc1cccc2ccccc12,1.79,-78.8% (inactive)
